Experiment in all cases: NCI-60 one-dose screen, 48 h (100 = growth as untreated, 0 = no growth, -100 = all killed)
Common to all, as to details: 10 µM unless noted

Assay [1] deals with HCT-15 colon.
The test system of assay [2] is HT29 colon.
The test system of assay [3] is SNB-75 CNS.
For assay [4], the system named is SNB-19 CNS.
The subject of assay [5] is U251 CNS.
The subject of assay [6] is PC-3 prostate.
In assay [7] the test system is SK-MEL-5 melanoma.
The subject of assay [8] is UACC-62 melanoma.
The test system of assay [9] is LOX IMVI melanoma.
Assay [10] concerns SK-MEL-28 melanoma.
The subject of assay [11] is SK-MEL-2 melanoma.
Assay [12] relates to EKVX NSCLC.
Assay [13] has as its system SN12C renal.
Assay [14] concerns UO-31 renal.
The subject of assay [15] is TK-10 renal.
Assay [16] deals with ACHN renal.
The subject of assay [17] is CAKI-1 renal.
Assay [18] concerns A498 renal.
The test system of assay [19] is CCRF-CEM leukemia.
The subject of assay [20] is MOLT-4 leukemia.

The text below walks through data of PubChem BioAssay (NCI).

About 83,000 compounds went through this panel and 20% of them were active in at least one assay; those are over-represented in the sample as a whole.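 Single-dose data. Exposure time 48 hours. Values below 10 considered active.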 Values without a mark were called inactive. The source made the active and inactive calls.

On to `CN(C)C(=O)OCc1ccc2c(Cl)cc(Cl)c(O)c2n1`, for which the growth in assay [1] was 22.8%; in [2], 94%; in [3] it was 48%; in assay [4] it was 29.7%; in assay [5] it was 18.5%; in assay [6], 46.4%. In addition, the growth in [7] was 27.4%; in [8], -4.4% (active); in [9] it was 15.9%; in assay [10] it was 42.2%; in assay [11], 50.1%; in assay [12] it was 30.5%. For the same molecule, the growth is 36.6% in [13]; 27.2% in assay [14]; 64.2% in assay [15]; 27.2% in assay [16]; 18.6% in assay [17]; 68% in [18]. The growth was 23% in assay [19] and 22.1% in assay [20].
Regarding `O=C(/C=C/c1ccc(Cl)cc1)c1ccc(Nc2ccnc3cc(Cl)ccc23)cc1`, the growth in [1] was 56.1%; in assay [2] it was 30.6%; in assay [3], 92.5%; in assay [4] it was 99.7%; in [5], 52.7%; in assay [6], 70.9%. Also, the growth in assay [7] is 53.3%; in [8] it was 92.8%; in [9] it was 83.3%; in assay [10] it was 104%; in assay [11], 54%; in assay [12], 136%. The growth in assay [13] was 97.1%; in assay [14], 65%; in assay [15] it was 111%; in assay [16], 109%; in assay [17] it was 76.3%; in assay [18], 108%. Moreover, the growth in assay [19] is 3.01% (active); in [20], 43.4%.
With `CC(C)=CCC[C@](C)(O)C1CC[C@]2(C)[C@@H]1CC[C@@H]1[C@@]3(C)CC/C(=N\OCCC#N)C(C)(C)[C@@H]3CC[C@]12C` (stereo not given in full), the growth in [1] is 83.4%; in assay [2], 65.1%; in [3] it was 77.8%; in assay [4] it was 92.4%; in assay [5], 90.3%; in [6], 62.3%. The growth in assay [7] was 85.8%; in assay [8], 68.9%; in [9] it was 89.2%; in assay [10], 94.1%; in [11] it was 100%; in assay [12], 72.4%. Also, the growth in assay [13] is 80%; in assay [14], 60.5%; in assay [15] it was 105%; in assay [16], 90.3%; in assay [17], 77.5%; in assay [18], 72.8%. In addition, the growth in assay [19] is 75.8%; in [20], 77.5%.
For the molecule `COc1ccccc1/C=C/C1=C(C)CCC(c2ccccc2OC)C1C` (stereo not given), the growth in assay [1] is 9.57% (active); in [2] it was 5.56% (active); in assay [3], 42.2%; in assay [4], 19.6%; in [5] it was 15.4%; in assay [6] it was -33.2% (active). Further, the growth in assay [7] was -13.3% (active); in [8], 10%; in assay [9], 7.24% (active); in [10], 49.8%; in assay [11], -7.95% (active); in assay [12] it was 35%. For the same molecule, the growth was 28% in assay [13]; 4.1% (active) in [14]; 41.1% in assay [15]; 13% in [16]; 2.23% (active) in assay [17]; -4.12% (active) in [18]. Besides, the results for the growth in [19] and in [20] were -9.01% (active) and 4.37% (active), respectively.
Consider `O=C(O)c1nn(-c2ccc(Cl)cc2)nc1N1CCCC1`, for which the growth in assay [1] was 92.2%; in [2] it was 104%; in [3], 85.7%; in assay [4], 103%; in [5], 92.3%; in assay [6], 95.4%. Further, the growth in assay [7] was 96.4%; in [8], 99.6%; in [9] it was 93.6%; in assay [10] it was 105%; in assay [11] it was 102%; in assay [12], 88.3%. In addition, the growth in assay [13] is 101%; in assay [14] it was 79.9%; in assay [15] it was 133%; in assay [16], 99.4%; in [17], 97.6%; in assay [18] it was 74.3%. In addition, the growth is 100% in assay [19] and 97.5% in assay [20].
For `Cc1csc(Nc2nc(-c3cccc(Cl)c3)nc(C(Cl)(Cl)Cl)n2)n1`, the growth is 53.9% in assay [1]; 2.7% (active) in assay [2]; 3.48% (active) in [3]; 39.9% in assay [4]; 19.9% in assay [5]; 39.7% in assay [6]. Moreover, the growth in assay [7] was 88.8%; in [8], 74.2%; in [9], 91.1%; in [10], 39.5%; in assay [11], 83.7%; in [12] it was 4.21% (active). In addition, the growth is 84.1% in [13]; 39.6% in assay [14]; 3.91% (active) in [15]; -21.7% (active) in assay [16]; 4.29% (active) in [17]; -18.6% (active) in [18]. In addition, the growth in assay [19] was 95.5%; in assay [20] it was 74%.
As for `CC(C)(C)c1ccc(C(=O)Nc2sc3c(c2C#N)CCC(=O)C3)cc1`, the growth in assay [1] is -18.5% (active); in assay [2] it was 5% (active); in assay [3], -6.69% (active); in [4], 14.1%; in assay [5] it was 16.4%; in assay [6], 8.36% (active). The growth in [7] is -69.8% (active); in assay [8], 9.35% (active); in assay [9], 10.5%; in [10], 28.8%; in [11], 12.8%; in assay [12], 19.1%. Besides, the growth in [13] was 9.18% (active); in [14], -99% (active); in assay [15] it was 24.3%; in assay [16], -84% (active); in assay [17] it was -74.4% (active); in [18] it was 89.8%. Moreover, the growth is 8.53% (active) in [19] and 10.6% in assay [20].
For `CCCCC/C=C/CCC(=O)N[C@H]1[C@H](Oc2c3cc4cc2Oc2ccc(cc2Cl)[C@@H](O[C@@H]2O[C@H](CO)[C@@H](O)[C@H](O)[C@H]2NC(C)=O)[C@@H]2NC(=O)[C@H](NC(=O)[C@@H]4NC(=O)[C@H]4NC(=O)[C@@H](Cc5ccc(c(Cl)c5)O3)NC(=O)[C@@H](N)c3ccc(O)c(c3)Oc3cc(O)cc4c3)c3ccc(O)c(c3)-c3c(O[C@H]4O[C@H](CO)[C@@H](O)[C@H](O)[C@@H]4O)cc(O)cc3[C@H](C(=O)O)NC2=O)O[C@H](CO)[C@H](O)[C@@H]1O`, the growth in [1] is 111%; in assay [2], 103%; in assay [3] it was 109%; in assay [4], 87.3%; in [5], 95.7%; in assay [6] it was 89.9%. For the same molecule, the growth is 108% in assay [7]; 96.4% in [8]; 91.5% in assay [9]; 119% in assay [10]; 112% in [11]; 96.4% in [12]. Also, the growth in assay [13] was 94.7%; in assay [14], 82%; in assay [15], 112%; in assay [16], 103%; in assay [17], 84.1%; in assay [18], 102%. Besides, the growth is 113% in assay [19] and 101% in assay [20].
